# Measured values from PubChem BioAssay (NCI).
# This is part of a sample that, as a whole, favours compounds with a hit. Of some 83,000 tested, about 20% had one in any assay.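 48-hour exposure, single concentration, 96-well plates; percent growth endpoint where 0 means no net growth. Active: below 10.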 Unmarked numbers belong to inactive results. The source made the active and inactive calls.
# Assays:
# Assay in all cases: NCI-60 one-dose screen, 48 h (100 = growth as untreated, 0 = no growth, -100 = all killed)
# Details in all cases: 10 µM unless noted
# NCI-H23 lung = test system: NCI-H23 lung
# NCI-H226 lung = test system: NCI-H226 lung
# NCI-H322M lung = test system: NCI-H322M lung
# HOP-62 NSCLC = test system: HOP-62 NSCLC
# NCI-H460 lung = test system: NCI-H460 lung
# HOP-92 NSCLC = test system: HOP-92 NSCLC
# NCI-H522 lung = test system: NCI-H522 lung
# A549/ATCC NSCLC = test system: A549/ATCC NSCLC
# 786-0 renal = test system: 786-0 renal
# COLO 205 colon = test system: COLO 205 colon
SMILES,growth (NCI-H23 lung),growth (NCI-H226 lung),growth (NCI-H322M lung),growth (HOP-62 NSCLC),growth (NCI-H460 lung),growth (HOP-92 NSCLC),growth (NCI-H522 lung),growth (A549/ATCC NSCLC),growth (786-0 renal),growth (COLO 205 colon)
Cn1c(Nc2ccc(C(F)(F)F)cc2)nc2cc(Oc3ccnc(-c4ncc(C(F)(F)F)[nH]4)c3)ccc21,48.8%,64.5%,30.8%,60%,59.2%,67%,40.5%,40.1%,89.4%,22.9%
O=C(CNc1nc2ccccc2s1)Nc1ccc(-c2nc3ccccc3s2)cc1,88.9%,92.4%,92.3%,104%,99.8%,99.8%,91.2%,100%,102%,112%
O=C(Nc1cnn2ccc(N3CCC[C@@H]3c3cc(F)ccc3F)nc12)N1CC[C@H](O)C1,87.8%,93.8%,104%,71.8%,84.1%,89.5%,70.5%,72.4%,91%,71.6%
CC(C)(O)CC(=O)NCCn1ccc2ncnc(Nc3ccc(Oc4cccc(C(F)(F)F)c4)c(Cl)c3)c21,20%,26.1%,-2.67% (active),-12.2% (active),11.1%,-23.1% (active),-20.4% (active),1.14% (active),22.6%,-67.4% (active)
Cc1cc(Nc2ncnc3ccc(NC4=NC(C)(C)CO4)cc23)ccc1Oc1ccn2ncnc2c1,35.6%,47%,5.34% (active),22.3%,26.9%,9.05% (active),6.43% (active),20.7%,29.7%,-60.7% (active)
Cc1oc2c(C(=O)N/N=C\c3ccc(O)cc3O)c[nH]c2c1C,40.7%,28.8%,26.3%,20.9%,4.29% (active),13.4%,16.1%,12.7%,5.43% (active),8.96% (active)
CC(=O)Nc1cccc(-n2c(=O)n(C3CC3)c(=O)c3c(Nc4ccc(I)cc4F)n(C)c(=O)c(C)c32)c1,17.1%,49.5%,10.9%,19.5%,56.1%,-27% (active),34.6%,28.4%,56.2%,-12.9% (active)
C=CC(=O)Nc1cccc(Nc2nc(Nc3ccc(N4CCN(C(C)=O)CC4)cc3OC)ncc2C(F)(F)F)c1,26.7%,26.8%,-28.9% (active),27.6%,9.55% (active),-18.1% (active),-12% (active),5.15% (active),8.43% (active),-37.4% (active)
CO[C@H]1C[C@@H]2CC[C@@H](C)[C@@](O)(O2)C(=O)C(=O)N2CCCC[C@H]2C(=O)O[C@H]([C@H](C)C[C@@H]2CC[C@@H](O)[C@H](OC)C2)CC(=O)[C@H](C)/C=C(\C)[C@@H](O)[C@@H](OC)C(=O)[C@H](C)C[C@H](C)\C=C/C=C/C=C/1C,51.3%,47.9%,43.7%,43.8%,31.9%,41.1%,39.4%,35.1%,42.1%,44.3%
CCc1nc2cc(/C=C/C(=O)NO)ccc2c(=O)n1CCc1ccc(F)cc1,1.11% (active),20.3%,18.6%,-11.8% (active),4.24% (active),-4.03% (active),3.72% (active),7.13% (active),-23% (active),-35.7% (active)
CN1CCN(Cc2ccc(NC(=O)c3[nH]ncc3Nc3ncnc4sc5c(c34)CCCC5)cc2)CC1,-63.7% (active),-51.9% (active),-50.8% (active),-72% (active),-62.2% (active),-21.1% (active),-76.1% (active),-58.2% (active),-92.2% (active),-93% (active)
COC(=O)c1ccc2c(C(=Nc3ccc(N(C)C(=O)CN4CCN(C)CC4)cc3)c3ccccc3)c(O)[nH]c2c1,67.8%,47%,58.8%,38.8%,92%,18.4%,39.1%,45.8%,41.4%,34%
CC(=Nc1ccccc1)C1=C(O)C(Cc2ccccc2)NC1=O (stereo not given),-1.27% (active),15.4%,45.7%,16.7%,3.86% (active),-9.07% (active),-15.4% (active),-28.9% (active),8.26% (active),-71.8% (active)
COc1cc(NCCN(CC(C)C)CC(C)C)c2ncc(C)cc2c1,42%,90.5%,82.9%,51.5%,60.4%,132%,73.2%,31.7%,91.3%,49.6%
Cc1cnc(NC(=O)Nc2cc(Br)c(C)cc2OC[C@@H]2CNCCO2)cn1,15%,51.2%,34.3%,12.5%,4.27% (active),35%,-16.4% (active),17.5%,2.83% (active),3.34% (active)
COC(=O)[C@H](Cc1ccc(O)cc1)NC(=O)[C@@H](OC)[C@@H]1Cc2cc3cc(OC4CC(OC5CC(O)C(O)C(C)O5)C(O)C(C)O4)c(C)c(O)c3c(O)c2C(=O)[C@H]1OC1CC(OC2CC(OC3CC(C)(O)C(O)C(C)O3)C(O)C(C)O2)C(O)C(C)O1 (stereo not given in full),-38.6% (active),-17.6% (active),11.1%,19.3%,6.99% (active),12.2%,-19.5% (active),4.32% (active),1.98% (active),-22.8% (active)
Cn1cnc2c(F)c(Nc3ccc(Br)cc3Cl)c(C(=O)NOCCO)cc21,25.7%,55.3%,11.2%,28.6%,60.2%,-0.548% (active),44.4%,35.8%,71.1%,-3.79% (active)
Cc1c(N)ccc(-c2ccc(N)c(C)c2S(=O)(=O)O)c1S(=O)(=O)O,98%,111%,108%,107%,112%,86.1%,101%,117%,106%,111%
COc1cc(-c2cc(-c3ccc(Nc4ccnc5cc(Cl)ccc45)cc3)nc(N3CCOCC3)n2)cc(OC)c1OC,0.48% (active),92.3%,28.9%,-39.1% (active),-43.9% (active),85.8%,-23.7% (active),-30.7% (active),-65.5% (active),32.4%
N#Cc1c(-c2ccc(C(F)(F)F)cc2)c(F)c(NCCC2CCC(O)C2)n2c1nc1ccccc12 (stereo not given),72.5%,69.2%,58.5%,59.2%,42%,32.5%,65.7%,52.8%,69.4%,41.1%
CS(=O)(=O)CCNCc1ccc(-c2ccc3ncnc(Nc4ccc(OCc5cccc(F)c5)c(Cl)c4)c3c2)o1,25.9%,54.7%,13.8%,19.2%,-58% (active),-1.7% (active),-44.5% (active),-39.4% (active),-63.7% (active),-27.2% (active)
C=CC(=O)N1CCC[C@@H](n2nc(-c3ccc(Oc4ccccc4)cc3)c3c(N)ncnc32)C1,95.3%,45%,-1.22% (active),73.1%,90%,28.3%,1.41% (active),46.6%,30.4%,61.3%
COc1ccc(F)c(F)c1C(=O)c1cnc(NC2CCN(S(C)(=O)=O)CC2)nc1N,-36.5% (active),3.23% (active),2.76% (active),-24.7% (active),3.3% (active),-8.59% (active),-29.5% (active),3.28% (active),14.4%,-79.7% (active)
